“And” between values parts separate entries of the source, which are not always exact repeats. Identical values can stand only once. Records with an inconclusive call do not appear. Where a call stands in place of a potency, no number is given. Where a structure was tested more than once in an assay, its records may differ in their call. The source made the active and inactive calls. The call rests on the fitted dose curve; in most records, active means well fitted cell-killing curve with a large enough effect; inconclusive means small, poorly fitted or top-dose-only effect, or effect the other way; inactive means no such curve, though single readings can be large or run the other way.
Test: Viability qHTS for spleen associated tyrosine kinase inhibitor (SYKi) naive MV4-11 cells (AID 1963823); further: nearly all actives have a fitted effect of over 40% in size
Details: MV4-11 AML viability, CellTiter-Glo luminescence, 72 h; series mostly up to 45 µM
From the text: Department of Medicine, Hematology/Oncology
University Hospital Frankfurt, Germany.
Trials have shown promising clinical activity of the selective SYK inhibitor entospletinib in patients with high expressing HOXA9/MEIS1 acute leukemias. As the development of resistance mechanisms is a common problem in the use of targeted drugs, we performed a chemical library screen to identify drug sensitivities in SYK inhibitor resistant AML cells. […] Glucocorticoids are potent immunosuppressants which work in part by inhibiting the transcription of cytokine genes.
Described herein is a viability screen to look for activity in the SYK inhibitor naive cell line against four NCATS compound libraries (MIPE 5.0, NPC, NPACT, and Kinase) totaling 11372 compounds. Active hits were reacquired for confirmation and further secondary assay testing.
SEQUENCE No. (e.g., 1, 2, 3, etc.); […] (e.g., Cells, Incubation, Reagent, etc.); VALUE; DESCRIPTION.
1; Media; 2uL; white, solid-bottom Corning assay plate.
2; Compounds; 23nL; Echo acoustic dispenser.
3; Cell; 5uL; 500 cells per well.
4: Incubation; 72hr; 37 C, 5% CO2, 95% humidity.
5; Reagent; 3uL; CellTiter-Glo reagent (Promega).
6; Incubation; 10min; room temperature.
7; Detection; Luminescence; ViewLux plate reader (PerkinElmer).
NOTES (numbers refer to Sequence numbers above
1. Quantitative high-throughput screening (qHTS) of small molecule compounds was conducted on naive SYKi MV4-11 cell line.
2. Twenty-three nanoliter of small molecule compounds were added to each assay plates using the Echo acoustic dispenser (Beckman Coulter).
3. Cells were seeded into the assay plates at a final density of 500 cells in 5uL of media per well using the Multi-drop Combi dispenser.
4. Plates were covered with stainless steel gasketed lids and incubated for 72 hours at standard cell culture conditions.
5. Viability was assessed by adding 3uL of CellTiter-Glo detection reagent (Promega).
6. Plates were covered with gasket lids and incubated for 10 minutes at room temperature.
7. Luminescence was measured on a ViewLux plate reader (PerkinElmer).
Potency means the concentration at half of the fitted maximal effect.

Structure (SMILES) | Potency | viability (% of control)
C[C@@H]1C[C@H]2[C@@H]3CCC4=CC(=O)C=C[C@]4(C)[C@@]3(F)[C@@H](O)C[C@]2(C)[C@@]1(O)C(=O)COP(=O)(O)O | inactive | 
CC1CCN(c2cc(N3CCN(C)CC3)ccc2NC(=O)c2cc(C#N)c[nH]2)CC1 | 5.25 µM (active) | 
OC/C=C/C=C/[C@H]1Cc2cc(O)cc(O)c2O1 | inactive | 
C[C@]1(CO)CCC[C@]2(C)C3=C(CCC12)COC3 (stereo not given in full) | inactive | 
O=C(/C=C/c1ccccc1)OCc1ccccc1 | inactive | 
CCCCCCCCCCCCCCCC[N+](C)(C)CCN(Cc1ccc(OC)cc1)c1ncccn1 | 2.66 µM (active) | 
Cc1cc(O)cc2c1[C@]1(C)CC[C@H]3C(C)(C)CCC[C@]3(C)[C@H]1C2 |  | 65.3% [at 4.97 µM] (inactive)
Cc1cnc(NC(=O)c2cc(Oc3cnc(C(=O)N(C)C)nc3)c3cc(C)oc3c2)cn1 | inactive | 
Nc1ccc(N)c([N+](=O)[O-])c1 | 24.3 µM (active) | 
NCCCC(O)(P(=O)(O)O)P(=O)(O)O | inactive | 
OC[C@H]1O[C@@H](O[C@@H]2OC=C[C@H]3[C@H](O)[C@@H]4O[C@]4(CO)[C@@H]23)[C@H](O)[C@@H](O)[C@@H]1O | inactive | 
Nc1c2c(nc3c1CCC3)CCCC2 | inactive | 
CC(NC(=O)Cc1cc(F)cc(F)c1)C(=O)NC1C(=O)N(C)c2ccccc2-c2ccccc21 (stereo not given) | 5.17 µM (active) | 
CCCc1cc(C(N)=S)ccn1 | inactive | 
NS(=O)(=O)c1cc2c(cc1Cl)NC(CC1CCCC1)NS2(=O)=O (stereo not given) | inactive | 
CNCc1ccc(-c2[nH]c3cc(F)cc4c3c2CCNC4=O)cc1 | 13 µM (active) and 16.6 µM (active) | 
Cn1cc(Nc2cnccc2C(=O)O)c2cccnc21 | inactive | 
CN(C)CC1CCn2c(c(C3=C(c4cn(C)c5ccccc45)C(=O)NC3=O)c3ccccc32)C1 (stereo not given) | 1.46 µM (active) | 
CNC(=O)c1cccc2cc(Oc3ccnc4cc(OCC5(N)CC5)c(OC)cc34)ccc12 | 13 µM (active) | 
CC(=O)Nc1ccc(OC(=O)c2ccccc2OC(C)=O)cc1 | inactive | 

Structure (SMILES) | Potency | viability (% of control)
CC(=O)OC1C(O)CC2(C)C(CCC3(C)C2CC=C2C4C5(CCC(CO[C@@H]6O[C@H](CO)[C@@H](O)[C@H](O)[C@H]6O)(OC5=O)C4(C)O)C(O)CC23C)C1(C)C (stereo not given in full) | inactive | 
C/C1=C\CC(C)(C)/C=C/C/C(C(=O)O)=C/CC1 | 23.1 µM (active) | 
CC[C@H](Nc1ncnc2nc[nH]c12)c1nc2cccc(F)c2c(=O)n1-c1ccccc1 | 0.332 µM (active) | 57.2% [at 9.25 µM] (inactive)
CC(C(=O)O)c1cccc(Oc2ccccc2)c1 (stereo not given) | inactive | 
CC(C)c1c(NC(=O)Nc2ccc(Cl)cc2)c(=O)n(-c2ccccc2)n1C | inactive | 
CCOC(=O)C1=CCCCC1S(=O)(=O)Nc1ccc(F)cc1Cl (stereo not given) | 20.9 µM (active) | 
Cc1c(N)cccc1C(F)(F)F | inactive | 
CC(C)C(C)C(O)C1CC23CC(=O)C4(O)C(=C2CCC3C1C)C=CC1(O)CC(O)CCC14C (stereo not given) | inactive | 
OCC(O)CN1CCN(c2ccccc2)CC1 (stereo not given) | 422 nM (active) and inactive | 
C/C=C/C=C/C(O)=C1/C(=O)[C@]2(C)C(=O)[C@@](C)(O)[C@H]1[C@H]([C@@]1(C)OC(=O)C(C)=C1O)[C@H]2C(=O)CC/C=C/C | inactive | 
Cc1cc(O[C@@H]2O[C@H](COC(=O)CC(=O)O)[C@@H](O)[C@H](O)[C@H]2O)c(C(C)C)cc1O | inactive | 
COc1cc2nc(N3CCCC3)nc(NCCCCCN3CCCC3)c2cc1OC | 1.3 µM (active) | 
Cc1cc2c(OCC(CNC(C)(C)C)OC(=O)c3ccccc3)cccc2[nH]1 (stereo not given) | inactive | 
Cc1ccnc(NS(=O)(=O)c2ccc(NC(=O)Nc3ccc(S(=O)(=O)Nc4nccc(C)n4)cc3)cc2)n1 | inactive | 
CC1=C(/C=C/C(C)=C/C=C/C(C)=C/C=C/C=C(C)/C=C/C=C(C)/C=C/C2=C(C)CCCC2(C)C)C(C)(C)CCC1 | 23.5 µM (active) | 
Cc1cc(C)nc(NS(=O)(=O)c2ccc(NC(=S)NC(=O)COc3ccc(Br)cc3Cl)cc2)n1 | inactive | 
COC1=CC(=O)C[C@@H](C)[C@]12Oc1cc(OC)cc(OC)c1C2=O | inactive | 
N#Cc1ccc2[nH]c(O)c(-c3ccc(CN4CCOCC4)cn3)c2c1 | inactive | 
CC1=C2C(=O)C=C(CO)C2C2OC(=O)C(CS(=O)(=O)O)C2C(OC(=O)Cc2ccc(O)cc2)C1 (stereo not given) | inactive | 

— PubChem BioAssay (NCATS)
